# According to PubChem BioAssay (NCATS):
# Several values for one entry are separate records, joined by “and”; a condition that tells them apart may be missing. Identical values can stand only once. Results filed as inconclusive are left out. Activity calls are given as the source filed them. Unless noted, calls follow the shape of the dose curve; as a rule, active = well fitted curve in the direction sought with a large enough effect; inconclusive = small, poorly fitted or top-dose-only effect, or another doubt; inactive = no such curve, though single readings can be large; an effect the other way counts as inactive or inconclusive.
# Experiments:
# [1] = Primary qHTS for inhibitors of nuclear receptor binding SET domain protein 2 (NSD2) in an RCH-ACV wild type WT cells (2C) (AID 1645877); also: potency is read from the fitted curve at half-maximal effect; nearly all actives have a fitted effect of over 70% in size
# [2] = Primary qHTS for inhibitors of nuclear receptor binding SET domain protein 2 (NSD2) in an isogenic RCH-ACV NSD2 p.E1099K mutant (9B) (AID 1645876); also: potency is read from the fitted curve at half-maximal effect; nearly all actives have a fitted effect of over 70% in size
# [3] = target: Rap guanine nucleotide exchange factor 3 (Homo sapiens) (UniProt O95398); test: Confirmatory qHTS for antagonist of cAMP-regulated guanine nucleotide exchange factor 3 (EPAC1) (AID 1645880);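 also: plate controls were DMSO only for no effect and full effect of the ATA control for full effect; nearly all actives have a fitted effect of over 55% in size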
# Sequence of Rap guanine nucleotide exchange factor 3 (Homo sapiens) (O95398 whole entry, looked up): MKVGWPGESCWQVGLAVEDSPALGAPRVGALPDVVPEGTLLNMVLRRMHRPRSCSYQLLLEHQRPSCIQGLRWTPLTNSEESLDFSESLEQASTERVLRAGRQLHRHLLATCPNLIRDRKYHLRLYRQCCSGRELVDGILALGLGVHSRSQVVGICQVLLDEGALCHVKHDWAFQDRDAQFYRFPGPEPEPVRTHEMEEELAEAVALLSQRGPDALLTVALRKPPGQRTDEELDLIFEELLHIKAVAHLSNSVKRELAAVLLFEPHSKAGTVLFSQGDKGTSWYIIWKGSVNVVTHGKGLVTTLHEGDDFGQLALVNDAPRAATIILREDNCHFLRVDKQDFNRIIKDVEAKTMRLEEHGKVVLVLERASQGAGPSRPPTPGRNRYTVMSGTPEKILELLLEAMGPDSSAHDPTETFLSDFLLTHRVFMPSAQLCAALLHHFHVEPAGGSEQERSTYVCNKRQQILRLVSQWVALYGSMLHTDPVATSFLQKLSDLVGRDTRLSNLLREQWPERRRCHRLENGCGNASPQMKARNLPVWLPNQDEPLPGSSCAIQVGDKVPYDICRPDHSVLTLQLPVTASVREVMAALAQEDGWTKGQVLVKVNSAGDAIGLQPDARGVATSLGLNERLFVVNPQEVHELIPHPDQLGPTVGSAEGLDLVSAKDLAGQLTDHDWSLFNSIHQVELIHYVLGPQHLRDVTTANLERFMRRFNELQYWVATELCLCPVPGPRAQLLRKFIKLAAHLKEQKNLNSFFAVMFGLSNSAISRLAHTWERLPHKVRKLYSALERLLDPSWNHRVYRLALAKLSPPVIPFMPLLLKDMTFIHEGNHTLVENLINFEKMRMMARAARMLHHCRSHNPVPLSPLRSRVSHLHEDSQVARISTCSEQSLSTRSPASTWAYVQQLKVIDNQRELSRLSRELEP
# Method in brief: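 Nucleotide exchange uses 100 nM EPAC1, 250 nM RAP1B-BODIPY-GDP and 50 uM GDP, with compounds in a concentration-titration series. After 5 min at room temperature, fluorescence (480 nm ex/540 nm em) is read every 5 min for 30 min. Data are normalized to control ATA and DMSO.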
# [4] = target: Rap guanine nucleotide exchange factor 3 (Homo sapiens) (UniProt O95398); test: Confirmatory qHTS for agonist of cAMP-regulated guanine nucleotide exchange factor 3 (EPAC1) (AID 1645881);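 also: EPAC1 catalysed release of BODIPY-GDP from Rap1B seen as fluorescence loss; 100% = effect of cAMP agonist control; nearly all actives have a fitted effect of over 75% in size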
# [5] = target: Rap guanine nucleotide exchange factor 4 (Homo sapiens) (UniProt Q8WZA2); test: Confirmatory qHTS for agonist of cAMP-regulated guanine nucleotide exchange factor 4 (EPAC2) (AID 1645884);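 also: nucleotide exchange releases bodipy-GDP from Rap1 and this lowers its fluorescence; % is scaled to controls: 0 for no effect and ±100 for the full control effect; nearly all actives have a fitted effect of over 65% in size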
# Sequence of Rap guanine nucleotide exchange factor 4 (Homo sapiens) (Q8WZA2 whole entry, looked up): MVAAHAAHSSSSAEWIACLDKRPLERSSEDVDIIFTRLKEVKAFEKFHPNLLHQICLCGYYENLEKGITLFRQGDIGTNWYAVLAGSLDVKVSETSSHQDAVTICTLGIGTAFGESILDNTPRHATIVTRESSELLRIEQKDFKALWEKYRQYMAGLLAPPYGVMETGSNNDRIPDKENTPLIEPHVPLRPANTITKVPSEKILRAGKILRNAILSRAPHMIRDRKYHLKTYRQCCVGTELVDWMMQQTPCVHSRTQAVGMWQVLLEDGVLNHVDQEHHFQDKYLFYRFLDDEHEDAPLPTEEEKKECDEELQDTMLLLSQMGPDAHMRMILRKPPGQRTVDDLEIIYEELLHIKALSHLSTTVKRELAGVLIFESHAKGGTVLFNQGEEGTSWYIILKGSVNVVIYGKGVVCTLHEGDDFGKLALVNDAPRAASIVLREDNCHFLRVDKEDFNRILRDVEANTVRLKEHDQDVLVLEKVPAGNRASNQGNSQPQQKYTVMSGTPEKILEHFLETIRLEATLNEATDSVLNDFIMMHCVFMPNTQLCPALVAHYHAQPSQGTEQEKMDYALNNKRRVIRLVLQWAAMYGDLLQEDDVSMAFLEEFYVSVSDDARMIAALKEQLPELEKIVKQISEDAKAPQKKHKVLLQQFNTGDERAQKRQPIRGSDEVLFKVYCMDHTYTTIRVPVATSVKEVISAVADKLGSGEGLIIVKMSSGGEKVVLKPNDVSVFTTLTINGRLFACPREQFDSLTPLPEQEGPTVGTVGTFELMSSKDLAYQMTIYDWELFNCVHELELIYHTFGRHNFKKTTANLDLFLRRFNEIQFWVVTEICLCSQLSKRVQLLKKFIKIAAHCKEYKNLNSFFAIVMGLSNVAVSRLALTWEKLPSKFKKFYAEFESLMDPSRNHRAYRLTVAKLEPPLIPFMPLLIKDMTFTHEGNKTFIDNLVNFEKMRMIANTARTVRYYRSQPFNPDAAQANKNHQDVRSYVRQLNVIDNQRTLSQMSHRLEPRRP
# [6] = target: Rap guanine nucleotide exchange factor 4 (Homo sapiens) (UniProt Q8WZA2); test: Confirmatory qHTS for antagonist of cAMP-regulated guanine nucleotide exchange factor 4 (EPAC2) (AID 1645885); also: % is scaled to controls: 0 for no effect and ±100 for the full control effect; nearly all actives have a fitted effect of over 25% in size
# [7] = target: Catechol O-methyltransferase (Homo sapiens) (UniProt P21964); test: Confirmatory Screen for Target Class Profiling of Small Molecule Inhibitors of Methyltransferases (AID 1745852; calls by dose curve; as to activity change, negative = inhibition: % is scaled to controls: 0 for no effect and ±100 for the full control effect); conditions: MTase-Glo luminescence, SAH detection, recombinant enzyme; measured here: COMT max response; stronger effect = lower value
# Sequence of Catechol O-methyltransferase (Homo sapiens) (P21964 whole entry, looked up): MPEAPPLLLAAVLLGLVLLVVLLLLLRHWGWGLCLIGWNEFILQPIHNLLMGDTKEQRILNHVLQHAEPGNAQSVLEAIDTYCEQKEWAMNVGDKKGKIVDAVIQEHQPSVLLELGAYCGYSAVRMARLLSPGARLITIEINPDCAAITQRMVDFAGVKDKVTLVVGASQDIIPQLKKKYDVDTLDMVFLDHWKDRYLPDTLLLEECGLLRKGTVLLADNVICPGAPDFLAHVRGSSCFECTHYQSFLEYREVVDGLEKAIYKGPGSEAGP
# [8] = target: Guanidinoacetate N-methyltransferase (Homo sapiens) (UniProt Q14353); test: as above; conditions: MTase-Glo luminescence, SAH detection, recombinant enzyme; at 57.3 µM (top of the series)
compound,measurement,setting,value
CN1CCCC(CC2c3ccccc3Sc3ccccc32)C1 (stereo not drawn),Potency,[1],18.8 µM (active)
CC(=O)Oc1ccc2c(c1)CC[C@@H]1[C@@H]2CC[C@]2(C)[C@@H](O)CC[C@@H]12,Potency,[2],13.3 µM (active)
same,Potency,[1],8.41 µM (active)
same,Potency,[3],inactive
same,outcome,[4],inactive
same,Potency,[5],inactive
same,Potency,[6],inactive
CC[C@H](C)C(=O)O[C@H]1CCC=C2C=C[C@H](C)[C@H](CC[C@@H]3C[C@@H](O)CC(=O)O3)[C@H]21,Potency,[2],14.8 µM (active)
same,Potency,[1],14.8 µM (active)
same,activity,[7],-80.2%
same,"activity change, negative = inhibition",[8],-3.09%
C[C@H]1C[C@H]2[C@@H]3CCC4=CC(=O)C=C[C@]4(C)[C@@]3(Cl)[C@@H](O)C[C@]2(C)[C@@]1(O)C(=O)CO,Potency,[1],0.0047 µM (active)
CN1CCN(CCCN2c3ccccc3Sc3ccc(S(=O)(=O)N(C)C)cc32)CC1,Potency,[1],21.1 µM (active)
CC(C)C[C@H]1C(=O)N2CCC[C@H]2[C@]2(O)O[C@](NC(=O)[C@@H]3C=C4c5cccc6[nH]c(Br)c(c56)C[C@H]4N(C)C3)(C(C)C)C(=O)N12,Potency,[3],inactive
same,outcome,[4],inactive
same,Potency,[5],inactive
same,Potency,[6],inactive
same,activity,[7],7.86%
same,"activity change, negative = inhibition",[8],3.94%
C#C[C@]1(OC(C)=O)CC[C@H]2[C@@H]3CCC4=C[C@@H](OC(C)=O)CC[C@@H]4[C@H]3CC[C@@]21C,Potency,[1],18.8 µM (active)
same,Potency,[3],inactive
same,outcome,[4],inactive
same,Potency,[5],inactive
same,Potency,[6],inactive
NC(=NCCCCCCN=C(N)/N=C(\N)Nc1ccc(Cl)cc1)/N=C(\N)Nc1ccc(Cl)cc1,Potency,[2],2.99 µM (active) and 3.65 µM (active)
same,Potency,[1],5.96 µM (active) and 3.65 µM (active)
same,activity,[7],-5.42%
same,"activity change, negative = inhibition",[8],0.888%
